# Source: PubChem BioAssay
# This is a sample that favours compounds with a hit; in the whole collection about 2.3% have one here.
# USP1 inh = Inhibitors of USP1/UAF1: Primary Screen; recombinant USP1/UAF1, Ub-Rhodamine cleavage fluorescence; Potency, µM (titrated, usually from 57.1 µM), without a hit: at the highest dose activity change, negative = inhibition, most hits filed as inhibitors; 390,000 tested, 0.23% active; AID 743255, 2014; further: potency means the concentration at half of the fitted maximal effect; nearly all actives have a fitted effect of over 60% in size
# Target sequence (O94782 whole entry, looked up): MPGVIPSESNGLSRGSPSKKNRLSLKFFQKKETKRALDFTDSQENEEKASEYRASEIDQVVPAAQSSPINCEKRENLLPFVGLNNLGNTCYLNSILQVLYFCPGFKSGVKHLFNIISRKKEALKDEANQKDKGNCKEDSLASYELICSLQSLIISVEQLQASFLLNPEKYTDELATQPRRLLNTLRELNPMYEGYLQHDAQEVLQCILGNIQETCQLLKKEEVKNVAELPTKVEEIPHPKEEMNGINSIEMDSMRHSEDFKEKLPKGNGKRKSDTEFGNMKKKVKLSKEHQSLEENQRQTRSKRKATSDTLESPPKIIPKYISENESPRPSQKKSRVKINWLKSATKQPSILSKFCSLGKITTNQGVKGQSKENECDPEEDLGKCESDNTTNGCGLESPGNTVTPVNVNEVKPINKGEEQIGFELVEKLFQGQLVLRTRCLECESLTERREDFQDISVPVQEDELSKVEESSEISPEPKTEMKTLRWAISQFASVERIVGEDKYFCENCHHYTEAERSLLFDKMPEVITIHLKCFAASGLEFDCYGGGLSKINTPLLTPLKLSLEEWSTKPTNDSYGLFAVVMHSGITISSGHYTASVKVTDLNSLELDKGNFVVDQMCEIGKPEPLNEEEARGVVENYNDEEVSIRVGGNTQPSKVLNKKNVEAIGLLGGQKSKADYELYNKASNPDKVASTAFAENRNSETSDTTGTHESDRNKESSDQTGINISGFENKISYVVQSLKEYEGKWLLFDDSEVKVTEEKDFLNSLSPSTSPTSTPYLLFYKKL
#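 High-throughput fluorogenic screen: 1nM USP1/UAF1 complex, Ub-Rho substrate 150nM final, 50mM HEPES pH 7.8 with 0.5mM EDTA, 0.1 mg/ml BSA, 1mM TCEP and 0.01% Tween-20.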
# Tau fibril FP = qHTS for Inhibitors of Tau Fibril Formation, Fluorescence Polarization; K18 P301L tau heparin fibrillization, Alexa594 FP, 6 h; Potency, µM (series often up to 57.7 µM), without a hit: top-dose activity, negative = inhibition, actives largely listed as inhibitors; 280,000 tested, 0.39% active; AID 1468, 2008; further: potency means the concentration at half of the fitted maximal effect; nearly all actives have a fitted effect of over 55% in size
#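 Quantitative HTS format: compounds meet 15 uM recombinant K18 P301L tau and Alexa 594-tau tracer in 100 mM sodium acetate pH 7; 20 uM heparin triggers fibrillization at 37 C over 6 hr; FP gives the signal.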
# Tau fibril ThT = qHTS for Inhibitors of Tau Fibril Formation, Thioflavin T Binding; Microtubule-associated protein tau (Homo sapiens), P10636; recombinant tau K18 P301L, heparin-induced fibrillization, ThT fluorescence; Potency, µM (top dose mostly 57.4 µM), for the others: top-dose activity, negative = inhibition, hits mostly inhibitors; 270,000 tested, 2.1% active; AID 1460, 2008; further: potency means the concentration at half of the fitted maximal effect; nearly all actives have a fitted effect of over 55% in size
#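 Fibril formation assay: tau K18 P301L at 15 uM with trace Alexa 594 label, heparin inducer 20 uM, pH 7 sodium acetate buffer, 37 C for 6 hr; endpoint ThT signal.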
# Tau fluor counter = Counterscreen qHTS for Inhibitors of Tau Fibril Formation, Fluorescence Polarization; AID 1463, 2008; 280,000 tested, 0.93% active; Potency, µM (series often up to 57.7 µM), without a hit: at the highest dose activity change, negative = decrease; tau K18 P301L (four-repeat tau fragment) Alexa594 fluorescence, heparin fibrillization; further: potency means the concentration at half of the fitted maximal effect; nearly all actives have a fitted effect of over 55% in size
#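 Human K18 P301L tau (15 uM unlabeled plus 0.24 uM Alexa 594-labeled, final) in 100 mM sodium acetate pH 7 was mixed with compound and 20 uM heparin and incubated 6 hr at 37 C.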
# FBPA coupling cs = qHTS Assay for Inhibitors of Fructose-1,6-bisphosphate Aldolase from Giardia Lamblia: Coupling assay counterscreen | coupling enzyme system counterscreen, AmpLite Red fluorescence | activity change, negative = inhibition, % at 58.2 µM, hits read low | 290,000 tested, 0.67% active | AID 2472, 2010; in the data active means activity change below about -30%
#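 Final compound at 57.5 uM, incubated 10 min at RT with coupling enzyme reagent (glyceraldehyde-3-phosphate), then 20 min with substrate and AmpLite Red detection. Fluorescence read at 525/598 nm; tests interference with the coupling assay, not aldolase inhibition.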
# Active calls of the source: *; u = inconclusive; x = no result given; ! = a repeat was not active; [ ] = another dose, or the depositor's remark. Unless noted, the call rests on the fitted dose curve; in most records, active means well fitted curve in the direction sought with a large enough effect; inconclusive means small, poorly fitted or top-dose-only effect, or another doubt; inactive means no such curve, though single readings can be large; an effect the other way counts as inactive or inconclusive. On the % scale 0 is the no-effect control and ±100 the full control effect.
SMILES,USP1 inh,Tau fibril FP,Tau fibril ThT,Tau fluor counter,FBPA coupling cs
COc1ccc2c(CNCCc3cccs3)c(C(=O)O)n(Cc3ccccc3C)c2c1,-1%,3%,-5%,-15%,x
COc1ccc(NC(=O)c2ccco2)cc1NC(=O)c1c(OC)cccc1OC,-18%,0%,u,-19%,-1
CN1\C(=C/C=C/C=C/C=[N+](C)C)C(C)(C)c2ccccc21,25µM*,u,3.5µM*,1.6µM*[fluorescent],-6
CC1=Nc2ccccc2/C1=C/c1sc(=N)n(-c2nccs2)c1O,-3%,u,5µM*,11µM*[quencher],-7
COc1cc(-c2nnn(CC(=O)Nc3ccc(OC(F)(F)F)cc3)n2)cc(OC)c1OC,4%,18µM*,-3%,u,x
O=C(O)CN(CC(=O)O)Cc1cc2c(-c3ccccc3C(=O)O)c3cc(CN(CC(=O)O)CC(=O)O)c(=O)cc-3oc2cc1O,x,22µM*,u,-7%,-4
c1ccc2c(c1)Nc1ccncc1S2,-3%,14%,u,u,-3
COc1ccccc1N1CCN(C2=Nc3cccc4cccc2c34)CC1,-9%,1%,u,-19%,-18
COc1ccc(-n2cc(C(=O)OCc3ccc(Cl)cc3)c3ccccc3c2=O)cc1,4%,-5%,-9%,-15%,x
COc1ccc(-c2cc(-c3cc(C)ccc3O)[nH]n2)cc1,-26%,u,u,16µM*[quencher],-4
COc1ccccc1OCCCC(=O)Nc1ccc(N2CCOCC2)cc1,-10%,-3%,u,-9%,-4
COc1cc(C/C=C\c2ccccc2)c(OC)cc1O,x,u,20µM*,u,-47*
COc1ccc(CCNC(=O)c2nc(-c3ccc(Cl)cc3)n3c2CCCCC3)c(OC)c1,-15%,6%,-9%,-10%,x
COc1cccc(/C=C2\C(=O)C(=O)c3ccccc32)c1,1%,2%,13µM*,-25%,-2
CCOC(=O)c1c(C)oc2c1c1c(c3ccccc32)OCN(CCCC(=O)O)C1,-27%,0%,u,u,-22
Fc1ccc(CSc2nc3ccccc3[nH]2)c2ccccc12,-9%,25µM*,-23%,u,0
COc1ccc(NC(=O)C(c2ccccn2)N(C(C)=O)c2ccc(C)cc2)cc1 (configuration not stated),-6%,-3%,-12%,-6%,2
O=C1NC(c2cccs2)Nc2sc3c(c21)CCCC3 (configuration not stated),-5%,u,2.5µM*,u,-9
Cc1cc(NS(=O)(=O)c2ccc(Nc3nc(-c4ccc(O)cc4)cs3)cc2)no1,-19%,9%,-3%,2%,10
COc1ccccc1N(CC(=O)Nc1ccccc1F)S(C)(=O)=O,-4%,-7%,7%,-3%,x
Cc1cccc(C)c1NC(=O)Cn1c(=O)n(CCCS(=O)(=O)C2CCCCC2)c(=O)c2ccccc21,-6%,-3%,3%,-2%,x
CCOC(=O)CSc1nc2cc(C)ccc2cc1C#N,-7%,6%,u,-24%,-1
O=C1c2cccc3c(O)ccc(c23)C(=O)N1c1ccc(Cl)cc1,28µM*,x,x,x,-14
O=C1c2ccccc2NC(c2ccc(-c3cccc([N+](=O)[O-])c3)o2)N1O (configuration not stated),-12%,11%,u,-22%,0
CC1=CC(=C2C(=O)c3ccccc3C2=O)C=C(C)N1Cc1ccco1,-12%,7%,18µM*,-11%,-5
SMILES,USP1 inh,Tau fibril FP,Tau fibril ThT,Tau fluor counter,FBPA coupling cs
Cc1ccccc1N=C1NN=C(c2ccccc2F)CS1,-21%,u,28µM*,-30%,-3
CC(=O)Nc1ccc(N2C(=O)c3cccc4c(O)ccc(c34)C2=O)cc1,28µM*,x,x,x,-3
Cc1nn(-c2ccccc2)c2c1C(c1ccc(Br)s1)C(C#N)=C(N)O2 (configuration not stated),-11%,0%,u,u,-3
CC(/C=C1\SC(=S)N(C(C(=O)O)C(C)C)C1=O)=C\c1ccccc1 (configuration not stated),-25%,-7%,22µM*,-8%,19
CSc1nc(SCCO)c2sc3nc(-c4ccco4)c4c(c3c2n1)CC(C)(C)OC4,-32%,-16%,u,-6%,0
COc1cccc(N2C(=O)CC(Nc3ccc(N4CCOCC4)cc3)C2=O)c1 (configuration not stated),4%,1%,14µM*,-25%,-8
CCOC(=O)Cc1ccc(NC(=O)N2CC(CC)Oc3ccccc32)cc1 (configuration not stated),-3%,-4%,0%,-3%,x
